The results in this text go back to PubChem BioAssay (Tox21).

The source holds several records for some structures; these can differ, active in one and inactive in another. Calls of active or inactive are those of the source. Entries that show only a call come without a potency. The call rests on the fitted dose curve; in most records, active means well fitted activation curve with a large enough effect in the repeat runs; inconclusive means weak or mixed curves; inactive means flat fitted curve, though single readings scatter.
Potency means the concentration at half of the fitted maximal effect.

The nature of this test: A CellTox Green Cytotoxicity Assay to monitor cytotoxicity in HepG2 cells - 0 hour (AID 1224882). Further: nearly all actives have a fitted effect of over 35% in size. The settings on record: CellTox Green fluorescence; series mostly up to 76.8 µM. From the text: National Center for Advancing Translational Sciences [NCATS]
NIH Chemical Genomics Center [NCGC]
U.S. Environmental Protection Agency [EPA]
National Institutes of Environmental Health Sciences [NIEHS]
National Toxicology Program [NTP]
Cell-based models are critical for drug discovery. Determining the natural cytotoxic effects resulting from test compounds is an essential research activity. A CellTox Green Cytotoxicity Assay to monitor cytotoxicity in real time of continues cell culture during 40 hours of the compound treatment was used to screen Tox21 10K library compounds in HepG2 cells. CellTox Green Cytotoxicity Assay is a nonlytic, homogeneous, biofluorescent method to measure cytotoxicity in cell culture after experimental manipulation. The assay system uses a proprietary asymmetric cyanine dye that is excluded from viable cells but preferentially stains the dead cell's DNA. […] Viable cells produce no appreciable increases in fluorescence. Therefore, the fluorescence signal produced by the binding interaction with dead cell DNA is proportional to cytotoxicity.
The mixture of HepG2 cell suspension and reagents were dispensed at 600cells/6 ul/well in 1536-well tissue culture treated black solid bottom plates using a Multidrop dispenser. After the assay plates were incubated at a 37 C/5% CO2 incubator for 5 hours, 23 nL of compounds dissolved in DMSO, positive and negative controls was transferred to the assay plate by a pintool work station. The plates were incubated at 37 C for 40 hours. The fluorescence intensity were measured at 0h, 8h, 16h, 24h, 32h and 40h time points using ViewLux plate reader during compound treatment.
Turning to `CC(C)(c1cc(Cl)c(O)c(Cl)c1)c1cc(Cl)c(O)c(Cl)c1`, the Potency entry was “inactive”. Regarding `OCC(O)CO`, the Potency entry is “inactive”. `N#Cc1cc(Br)c(O)c(Br)c1`: the Potency entry is “inactive”. As to `O=P(Oc1ccccc1)(Oc1ccccc1)Oc1ccccc1`, the Potency entry was “inactive”. For the molecule `O=C(O)CC[N+](=O)[O-]`, the Potency entry is “inactive”.

For `C1=Cc2cccc3cccc1c23`, the Potency entry was “inactive”. Take `CCOP(=S)(OCC)O/N=C(\C#N)c1ccccc1`: the Potency result is “inactive”. With `C#CCOS(=O)OC1CCCCC1Oc1ccc(C(C)(C)C)cc1` (stereo not given), the Potency result was “inactive”. Turning to `Oc1cc(Cl)ccc1Oc1ccc(Cl)cc1Cl`, the Potency was 50.1 µM (active) and inactive. Take `CC(C)(OOC(C)(C)c1ccccc1)c1ccccc1`: the Potency entry was “inactive”. Regarding `C#C[C@]1(O)CC[C@H]2[C@@H]3CCC4=CC(=O)CC[C@]4(C)[C@H]3CC[C@@]21C`, the Potency entry was “inactive”. As for `CC(C)C(=O)OCC(C)(C)C(OC(=O)C(C)C)C(C)C` (stereo not given), the Potency result is “inactive”.

In the case of `Nn1cnnc1`, the Potency result was “inactive”. As to `CCCCCCCCCCCOC(=O)c1ccccc1C(=O)OCCCCCCCCCCC`, the Potency result was “inactive”.

As to `O=C1C=CC(=O)C=C1`, the Potency result was “inactive”.

As for `NCc1cccnc1`, the Potency result is “inactive”. As for `Oc1cc(Cl)ccc1Cl`, the Potency result is “inactive”.

In the case of `CCCCCCOC(=O)c1ccccc1C(=O)OCCCCCC`, the Potency entry is “inactive”. As for `CC(C)c1ccc(CO)cc1`, the Potency result is “inactive”.

Turning to `O=C(CCl)c1ccccc1`, the Potency result was “inactive”.

On to `c1ccc(-c2cccc(-c3ccccc3)c2)cc1`, for which the Potency result is “inactive”.

Turning to `CCC(C)c1cc([N+](=O)[O-])cc([N+](=O)[O-])c1O` (stereo not given), the Potency entry was “inactive”. For the molecule `c1cc(OCC2CO2)ccc1Cc1ccc(OCC2CO2)cc1` (stereo not given), the Potency entry was “inactive”. Regarding `C=CCc1ccc2c(c1)OCO2`, the Potency entry was “inactive”. With `Cc1ccc(OP(=O)(Oc2ccc(C)cc2)Oc2ccc(C)cc2)cc1`, the Potency entry was “inactive”. To `NC(=S)Nc1ccccc1` belongs 49.8 µM (active) and inactive; to `CCC(=O)O[C@H]1CC[C@H]2[C@@H]3CCC4=CC(=O)CC[C@]4(C)[C@H]3CC[C@]12C`, “inactive”. To `C=CC(=O)OCCO` belongs “inactive”; to `C[C@]12CCC(=O)C[C@@H]1CC[C@@H]1[C@@H]2CC[C@]2(C)[C@@H](O)CC[C@@H]12`, “inactive”.

Consider `CCC(C)(c1ccc(O)cc1)c1ccc(O)cc1`, for which the Potency entry was “inactive”.

With `CCOc1cc(Oc2ccc(C(F)(F)F)cc2Cl)ccc1[N+](=O)[O-]`, the Potency entry is “inactive”. To `CC1(C)C(C=C(Cl)Cl)C1C(=O)OC(C#N)c1cccc(Oc2ccccc2)c1` (stereo not given) belongs “inactive”; to `CCCCCCCCOC(=O)c1ccccc1C(=O)OCCCCCCCC`, “inactive”; to `c1ccc(N=Nc2ccccc2)cc1`, “inactive”. As for `O=c1oc2ccccc2c(O)c1C(CC(O)c1ccc(-c2ccc(Br)cc2)cc1)c1ccccc1` (stereo not given), the Potency result is “inactive”. Regarding `O=[N+]([O-])c1cccc2ccccc12`, the Potency result was “inactive”. With `N#CCCCl`, the Potency result is “inactive”. With `CC(C)(C)c1ccccc1O`, the Potency entry was “inactive”. Turning to `Cc1ccc2c(c1N)C(=O)c1ccccc1C2=O`, the Potency result is “inactive”.

Regarding `C=CCN(CC=C)C(=O)C(Cl)Cl`, the Potency entry is “inactive”.
